From PubChem BioAssay
In the library only some 9% were active in any assay of this set; here they are far more common.
IMPase inh: qHTS Assay for Identifying the Cell-Membrane Permeable IMPase Inhibitors; Inositol monophosphatase 1 (Rattus norvegicus), P97697; CHO-M1 cells, IP1 accumulation, HTRF TR-FRET ratio; inhibition (IP1 accumulation), % at 46.1 µM; 120,000 tested, under 10 active; active = well fitted curve in the direction sought with a large enough effect in the signal ratio, not every such curve was filed as active; inconclusive = small, poorly fitted or top-dose-only effect, or a change in a side signal; inactive = no such curve, though single readings can be large or run the other way; the % refers to the signal ratio;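 note: cells stimulated with carbachol in lithium chloride buffer; plate controls were DMSO basal wells for no effect and reference inhibitor wells for full effect; higher means more IMPase inhibition seen as more IP1 and lower FRET ratio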
Target sequence (P97697 whole entry, looked up): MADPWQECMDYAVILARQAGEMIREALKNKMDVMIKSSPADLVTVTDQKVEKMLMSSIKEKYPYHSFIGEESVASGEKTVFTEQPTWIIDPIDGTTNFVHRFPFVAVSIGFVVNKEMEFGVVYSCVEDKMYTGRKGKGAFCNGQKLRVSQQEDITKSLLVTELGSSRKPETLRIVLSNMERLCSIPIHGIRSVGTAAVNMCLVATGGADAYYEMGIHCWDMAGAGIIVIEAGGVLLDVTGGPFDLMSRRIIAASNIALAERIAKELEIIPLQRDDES
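CHO-M1 cells (CHO stably expressing M1 receptor), compound up to 46 uM final, stimulated with carbachol (50 uM as added) in buffer with 50mM LiCl, pH 7.4, 30 min at 37C. Cytosolic IP1 read by TR-FRET; AC50 from Hill fits.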
HPGD inh: qHTS Assay for Inhibitors of HPGD (15-Hydroxyprostaglandin Dehydrogenase) | 15-hydroxyprostaglandin dehydrogenase [NAD(+)] (Homo sapiens), P15428 | purified HPGD, NADH fluorescence kinetic, PGE2 substrate | Potency, µM, without a hit: top-dose activity change, negative = inhibition, hits mostly inhibitors | 150,000 compounds, 4.3% hits | AID 894, 2007; note: potency is the fitted concentration of half-maximal effect
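20 nM HPGD preincubated 15 min at room temperature with compound in 50 mM Tris-HCl pH 8, 0.01% Tween 20. Started with 1 mM NAD+ and 30 uM prostaglandin E2; NADH fluorescence (360/450 nm) read 5 times over 30-s intervals, last minus first.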
ALDH1A1 block: qHTS Assay for Inhibitors of Aldehyde Dehydrogenase 1 (ALDH1A1); Potency, µM (highest dose often 75.3 µM), without a hit: at the top dose activity, negative = inhibition, most hits filed as inhibitors; AID 1030, 2008; Purified ALDH1A1, NADH fluorescence, propionaldehyde substrate; Aldehyde dehydrogenase 1A1 (Homo sapiens), P00352; 220,000 compounds, 7.3% hits;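 note: potency is the fitted concentration of half-maximal effect; plate controls were no enzyme wells and a reference inhibitor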
Active calls of the source: *; ? = inconclusive; nt = no result given; [ ] = another dose, or the depositor's remark. Unless noted, calls come from the whole dose curve; as a rule, active = well fitted inhibition curve with a large enough effect (not every such curve was filed as active); inconclusive = small, poorly fitted or top-dose-only effect, or another doubt; inactive = no such curve, though single readings can be large or run the other way. Unless noted, % is set by controls: 0 for no effect and ±100 for the full control effect.

SMILES	IMPase inh	HPGD inh	ALDH1A1 block
COc1ccccc1N1CCN(C(=O)/C=C/c2ccc(C)cc2)CC1	nt	-6.4%	-1.9%
CCN(CC)S(=O)(=O)c1ccc(N2CCCC2)c(NS(=O)(=O)c2ccccc2)c1	nt	-13.2%	0.355µM*
COc1ccc(OC)c(/C(C)=N/Nc2ccc(C(=O)O)cc2)c1	nt	nt	-12.7%
O=C(OCc1cccc(F)c1)c1ccc2c(c1)-c1ccccc1C2=O	1.5	-4.9%	8.1%
c1ccc(-c2nc(-c3ccccc3)c(Nc3ccc4ccccc4c3)o2)cc1	nt	-4.7%	8.3%
CCOc1cc(C(=O)Nn2cnnc2)cc(OCC)c1OCC	nt	nt	6.6%
CCOc1ccccc1NC(=O)c1cn(C2CCCC2)c(=O)c2c1c1ccccc1n2C	-6.7	nt	nt
O=C(CSc1ncccn1)NCc1cccc(Cl)c1	nt	nt	13.8%
CCOC(=O)c1[nH]c(CSc2nnc(-c3ccncc3)n2CCOC)c(C(=O)OCC)c1C	0.9	-2.6%	4.8%
CCCCCCCCCCC/C=C\C(C)(C)/C=C\CCCC(=O)O	1.0	-4.5%	-11.8%
Cc1nc2c3ccccc3nc(SCC(=O)c3ccc(Cl)cc3)n2n1	nt	-7.8%	0.3%
Cn1c(N)c(C(=O)COC(=O)c2ccc(Cl)nc2)c(=O)n(C)c1=O	nt	nt	-0.2%
COc1ccc(Oc2cccc(Cl)c2CNC(=O)CCC(=O)O)cc1	nt	nt	5.6%
N#C/C(=C\c1ccc(N2CCOCC2)o1)c1ccccc1	3.6	?	11.2µM*
CCCc1nc2sc3c(N4CCCCC4)ncnc3c2c2c1CCCC2	-6.1	nt	nt
COC(=O)[C@@H](NC(=O)NCc1cccs1)C(C)C	-0.3	-3.3%	-10.2%
CCc1ccc(N2CC(C(=O)Nc3cc(C)on3)CC2=O)cc1 (centres undefined)	nt	nt	-4.0%
Cc1cc(C)nc(NS(=O)(=O)c2ccc(NC(=O)Cn3c(=O)oc4ccccc43)cc2)n1	0.9	-12.0%	-9.8%
Cc1cc(O)ccc1NC(=O)CCN1C(=O)c2ccc([N+](=O)[O-])cc2C1=O	nt	-14.3%	11.2µM*
S=c1[nH]cc(Cc2ccccc2)s1	nt	20µM*	10µM*
C/C=C/C(=O)OCC(=O)Nc1ccc(SC(F)F)cc1	nt	nt	-8.3%
CCOCCCNC(=O)CNC(=S)N(Cc1ccccc1F)C1CCCCC1	-3.0	-12.2%	14.1µM*
COc1cccc(C(=O)CN2CCC(NC(=O)NC3CCCCC3)CC2)c1	?	-9.4%	-14.3%
NC(=O)CSCc1c(Cl)cccc1Cl	-3.8	1.6%	0.5%
COc1cccc(NC(=O)CSc2nc3ccccc3c(=O)n2CCCC(=O)N2CCCC2)c1	?	28.2µM*	?
SMILES	IMPase inh	HPGD inh	ALDH1A1 block
CC/C=C\C/C=C\C/C=C\CCCCCCCCCC(=O)O	nt	-5.7%	2.3%
Cc1cccc(NC(=O)Cn2cc(C(=O)C3CCCCC3)c3ccccc32)c1C	6.2	nt	nt
CCOC(=O)CNS(=O)(=O)c1cc(-c2n[nH]c(=O)c3ccccc23)ccc1C	-3.5	3.55µM*	14.1µM*
S=c1[nH]nc(-c2ccco2)n1/N=C/C=C/c1ccccc1	2.6	14.1µM*	?
CC1=C(C(=O)Nc2cc(C)ccc2C)C(c2cccs2)NC(=S)N1 (centres undefined)	-1.2	-1.1%	5.62µM*
COc1ccc(C2=NOC(C(=O)Nc3cccnc3Cl)C2)cc1 (centres undefined)	nt	nt	-0.4%
CC(C)c1ccc(/C=N/NC(=O)c2c(Cl)cnn2C)cc1	nt	-5.9%	5.1%
Cc1ccccc1OCc1nc2ccc(S(=O)(=O)N3CCOCC3)cc2[nH]1	0.4	14.1µM*	10µM*
O=C(CSc1nc2ccccc2c(=O)n1Cc1ccco1)N1CCCCCC1	16.3	-20.3%	?
O=C(Nc1ccc(N2CCN(C(=O)c3ccc(Cl)cc3)CC2)cc1)c1ccc(Br)o1	17.4	-1.8%	-4.4%
O=C1CCC2(CC1)NC(=O)N(c1ccccc1)N2	nt	nt	4.5%
CC(C)(O)C(=O)O	nt	-10.5%	?
COC(=O)/C(=C\c1ccc(O)cc1)c1nc2ccccc2[nH]1	nt	nt	11.9µM*
